# Compounds with a hit are over-represented: about 8.7% of the library has one in this group of screens.
# Vaccinia mCherry: inhibitors of vaccinia virus infection (mCherry reporter signal). 310,000 tested, 0.63% active. AID 720579. Vaccinia virus mCherry reporter infection, fluorescence. Potency, µM (top dose mostly 36.5 µM), for inactives: at the top dose activity change, negative = inhibition, hits mostly inhibitors; calls by dose curve; tested in A549 cells; also: nearly all actives have a fitted effect of over 35% in size
# Pf growth 48h: inhibits P. falciparum growth in the first generation, 48 h | P. falciparum luciferase growth in erythrocytes, 48 h | 310,000 tested, 5.9% active | Potency, µM (titrated, usually from 28.7 µM), for the others: at the highest dose activity change, negative = inhibition, most hits filed as inhibitors
#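 In quantitative HTS format, infected erythrocytes bearing luciferase-reporter parasites were treated for a single generation at 37 C. Luminescence after adding detection reagent served as the growth measure.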
# Vaccinia Venus: inhibitors of vaccinia virus (Venus reporter). Vaccinia virus Venus reporter expression, fluorescence. Potency, µM (doses to about 36.5 µM), inactives show top-dose activity change, negative = inhibition, hits mostly inhibitors. 330,000 tested, 0.46% active; calls by dose curve; tested in A549 cells; also: nearly all actives have a fitted effect of over 30% in size
# AMA1-RON2 inh: AMA1-RON2 (P. falciparum) interaction inhibition; AlphaScreen AMA1-biotinylated RON2 peptide binding; Potency, µM (top dose mostly 58.2 µM), inactives show top-dose activity change, negative = inhibition, hits mostly inhibitors; 360,000 tested, 0.2% active; AID 720542;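 also: 0% = vehicle wells and -100% = peptide control; nearly all actives have a fitted effect of over 45% in size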
#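 AMA1 (3D7) with his tag at 25 nM final met compounds first, then biotinylated RON2 peptide at 25 nM; detection used donor plus acceptor beads, 10 µg/mL apiece, read by AlphaScreen after 30 min at room temperature.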
# Pf growth 96h: P. falciparum growth inhibition at 96 hours | Potency, µM (series often up to 28.7 µM), without a hit: at the highest dose activity change, negative = inhibition, actives largely listed as inhibitors | P. falciparum luciferase reporter growth, 96 h | AID 504834 | 320,000 tested, 6.9% active
#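 Plates of compound plus infected erythrocytes (2% hematocrit, 0.05% parasitemia final) incubate 96 hours, 37 C, 5% CO2. Detection reagent added; reduced luminescence from the parasites' luciferase reporter flags inhibition.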
# Numbers without * were called inactive; i = inactive; ? = inconclusive; nt = no result shown; [ ] = remark or other dose. Unless noted, calls follow the shape of the dose curve; as a rule, active = well fitted curve in the direction sought with a large enough effect; inconclusive = small, poorly fitted or top-dose-only effect, or another doubt; inactive = no such curve, though single readings can be large; an effect the other way counts as inactive or inconclusive. Unless noted, % is scaled to controls: 0 for no effect and ±100 for the full control effect; potency is read from the fitted curve at half-maximal effect.
SMILES,Vaccinia mCherry,Pf growth 48h,Vaccinia Venus,AMA1-RON2 inh,Pf growth 96h
CC(C)(C)c1cc(CCC(=O)NCCc2ccccn2)cc(C(C)(C)C)c1O,-17%,?,-14%,10%,12µM*
O=C(c1cccs1)N1CCC(Cc2ccccc2)CC1,nt,8.3µM*,-23%,7%,-23%
CCOC(=O)CCCCC(=O)c1[nH]c(=O)[nH]c1CSc1nnc2c3cc(Br)ccc3n(C)c2n1,nt,10µM*,nt,nt,43%
NCCc1cc(O)c(O)cc1O,-11%,-11%,-9%,0.79µM*,?
O=C(NC1CCCCCCC1)c1ccccc1O,-21%,12µM*,-18%,1%,?
O=C(N/N=C/c1cn(-c2ccccc2)nc1-c1cc2ccccc2o1)c1ccccc1Br,i,-52%,-11%,-15%,-45%
Clc1ccc(-c2c[n+](Cc3cccc(Cl)c3)c3n2CCC3)cc1,-14%,1.9µM*,-16%,16%[2.32 µM],0.26µM*
CC1(C)CN=c2s/c(=C\c3ccc(Cl)cc3)c(=O)n2C1,10µM*,-18%,?,60%,?
COc1ccc(-c2nn(-c3ccccc3)cc2/C=N/Nc2ccc3ccccc3n2)cc1OC,?,2.6µM*,-26%,-5%,2.3µM*
Cc1ccc(NC(=O)CN2C(=O)S/C(=C\c3ccccn3)C2=O)cc1C,nt,-13%,nt,0%,10µM*
O=C(NNc1nc(-c2ccccc2)cs1)c1ccccc1,-25%,?,-7%,27%,2.3µM*
CCOC(=O)C1=C(C)NC(=O)NC1c1cc2c(cc1Br)OCO2 (stereo not given),nt,9.3µM*,-13%,3%,-4%
CCOc1ccc(/C=C2\SC(=S)N(N3C(=O)C4CC4C3=O)C2=O)cc1 (stereo not given),?,4.1µM*,-8%,30%,-7%
COc1ccc(CC(=O)NNC(=O)CCc2ccccc2)cc1OC,-10%,51%,-6%,41%,13µM*
O=C1C=C(O)c2ccccc2C1=O,-9%,nt,2%,nt,nt
Cc1cccc(CNC(=O)C2CCN(S(=O)(=O)c3cccc4nonc34)CC2)c1,-1%,nt,1%,nt,nt
OCC(Cc1ccccc1)NCc1ccccc1C(F)(F)F (stereo not given),i,-6%,-8%,-1%,33%
CCN(CC)C(=O)c1sc2c(c1C)c(=O)n(Cc1ccccc1)c(=O)n2Cc1c(C)cc(C)cc1C,?,nt,-28%,nt,nt
COc1ccc(CNCc2c(C(=O)O)c(C)n(Cc3ccccc3C)c2C)cc1OC,-1%,nt,-2%,nt,nt
OC(CN1CCN(c2ccccc2)CC1)c1ccc2c(c1)CCN2 (stereo not given),?,39%,4%,-14%,9.3µM*
CCOC(=O)C1=C[C@]2(CC)CCCN3CCc4c(n1c1ccccc41)[C@@H]32,-2%,5.2µM*,-12%,-4%,3.7µM*
COc1ccc(OC)c(N=c2oc3cc(O)ccc3cc2C(N)=O)c1,nt,11%,nt,2%,13µM*
CC(C)c1ccc(S(=O)(=O)c2nnn3c2nc(NC2CCCC2)c2sccc23)cc1,-1%,nt,-14%,nt,nt
Cc1noc(C)c1S(=O)(=O)NCCN1CCN(c2ccccc2)CC1,-11%,8%,-7%,-20%,12µM*
COc1cccc(C2c3[nH]c4ccccc4c3C[C@H]3C(=O)N(c4ccccc4C(=O)N4CCC(C(=O)O)CC4)C(=O)N23)c1 (stereo not given in full),-14%,?,-8%,-10%,?
SMILES,Vaccinia mCherry,Pf growth 48h,Vaccinia Venus,AMA1-RON2 inh,Pf growth 96h
CCN1C(=O)[C@H]2[C@@H](c3ccc(-c4cccc(Cl)c4)c(OC)c3)N3CCC[C@@]3(C(=O)OC)[C@H]2C1=O,-17%,nt,-25%,-7%,nt
O=C(c1ccc2c(c1)N(Cc1ccccc1)C(=O)c1ccccc1S2=O)N1CCC(Cc2ccccc2)CC1 (stereo not given),-24%,nt,-17%,nt,nt
Fc1ccc(C2CC(c3ccc(F)cc3)n3ncnc3N2)cc1 (stereo not given),nt,?,nt,-7%,-25%
CCOC(=O)c1ccccc1NC(=O)CN(c1ccccc1)S(=O)(=O)N(C)C,-1%,3.3µM*,-7%,-6%,nt
CCc1nnc(NC(=O)c2cc(=O)c3cc(C)c(C)cc3o2)s1,-3%,nt,-9%,nt,nt
O=C(CN1C(=O)CCc2cc(S(=O)(=O)N3CCCCC3)ccc21)NCc1ccc(Cl)cc1,-12%,nt,-8%,nt,nt
C=CCn1c(NCc2ccc(OC)cc2O)nc2ccccc21,nt,?,nt,-8%,2.9µM*
CC(C)c1ccc(OCC(=O)NCCS(=O)(=O)N2CCN(c3ccc(F)cc3)CC2)cc1,-13%,nt,-12%,nt,nt
COc1ccc(-c2nn(-c3ccccc3)cc2/C=N/O)cc1OC,nt,-13%,nt,-10%,3%
COC(=O)[C@@]12CCCCN1[C@H](c1ccc(-c3cccc(Cl)c3)c(OC)c1)[C@@H]1C(=O)N(C)C(=O)[C@@H]12,-9%,9.3µM*,?,-22%,7.4µM*
COC(=O)C1=C(c2ccc3ccccc3c2)C[C@@H]2CC[C@H]1N2C(=O)N1CCC(C)CC1,-16%,9.3µM*,-22%,-2%,?
O=C1c2ccccc2C(=O)N1CC1c2ccccc2CCN1C(=O)C1CCCCC1 (stereo not given),-13%,nt,-1%,-2%,12µM*
COC(=O)C1=C(c2ccc(OCc3ccccc3)cc2)C[C@@H]2CC[C@H]1N2C(=O)NC1CCN(Cc2ccccc2)CC1,-6%,9.3µM*,?,-26%,?
COCC(=O)Nc1cc(C(=O)N2CC3(C)CC2CC(C)(C)C3)c2c(c1)nc(-c1ccncc1)n2C (stereo not given),-13%,nt,-6%,nt,nt
C=CCc1c(C)nc2nc(SCC(=O)Nc3ccccc3CC)nn2c1C,-21%,nt,-9%,nt,nt
CC(CNC(=O)c1ccc(CSc2nc3ccncc3n2Cc2cccc(F)c2)cc1)c1ccccc1 (stereo not given),-30%,nt,-23%,nt,nt
O=C(Cc1ccccc1)N1CCCC(c2nc(-c3ccc(S(=O)(=O)N4CCCC4)cc3)no2)C1 (stereo not given),i,nt,-3%,-1%,8.3µM*
Cc1cc(C)c(NC(=O)C2CCN(S(=O)(=O)c3c(C)noc3/C=C/c3ccccc3F)CC2)c(C)c1,-10%[7.34 µM],nt,-9%[7.34 µM],nt,nt
COc1ccccc1S(=O)(=O)Cc1ccc(C(=O)N2CCN(c3ccccc3)CC2)o1,nt,?,nt,-16%,7%
CN(CC(=O)Nc1ccc(F)cc1)C(=O)COc1ccccc1Cc1ccccc1,-20%,?,?,-8%,5.2µM*
O=C(c1ccc2c(c1)OCO2)C1CCCN(C2CCN(CCc3ccccc3)CC2)C1 (stereo not given),i,2.6µM*,-24%,6%,3%
CCOc1ccccc1N1CCN(c2nc3ccccc3nc2C(C#N)C(=O)OC(C)C)CC1 (stereo not given),-9%[7.34 µM],-11%,-3%[7.34 µM],-19%,?

# Source: PubChem (National Center for Advancing Translational Sciences (NCATS))
